The record followed here is PubChem BioAssay (Tox21).

Records with an inconclusive call do not appear. Values without a mark were called inactive. Calls follow the shape of the dose curve; as a rule, active = well fitted activation curve with a large enough effect in the repeat runs; inconclusive = weak or mixed curves; inactive = no such curve, though single readings can be large or run the other way.
% is scaled to controls: 0 for no effect and ±100 for the full control effect.

This test is described as follows: qHTS assay for small molecules that induce genotoxicity in human embryonic kidney cells expressing luciferase-tagged ATAD5 (AID 651632). Also: nearly all actives have a fitted effect of over 15% in size. The conditions noted are these: HEK293T ATAD5-luciferase induction, 16 h; series mostly up to 83.3 µM; activation: at the top concentration. The method, boiled down: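 Test compounds were delivered by pin tool onto HEK293T reporter cells (2,000/well) expressing ATAD5 fused to luciferase. After 16 hr at 37C, 5% CO2, Amplite was added for 30 min at room temperature and luminescence was measured.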
(qHTS replaces the single test concentration by a dilution series.)
In the case of `CCCCNCCCC`, the “activation” value is 1.96%.

In the case of `CC(C)c1ccccc1`, the “activation” value is -0.795% [at 95.3 µM].

With `CC/C=C\CCOC(=O)C(C)C`, the “activation” value was 2.21%.

Regarding `CCC1(C)NC(=O)NC1=O` (centres undefined), the “activation” value is 1.92%.

In the case of `Cc1cc(S(=O)(=O)O)c(N)cc1Cl`, the “activation” value is 2.02% [at 95.3 µM].

As for `COc1cc(N)c(Cl)cc1C(=O)NC1CCN(Cc2ccccc2)CC1`, the “activation” value was -0.769% [at 39.1 µM].

`CCOC(=O)C1CC(=O)C(=C(O)C2CC2)C(=O)C1` (centres undefined): the “activation” value was 1.03%.

Consider `O=S(=O)(O)C(F)(F)F`, for which the “activation” value was -3.07%.

For the compound `O=c1[nH]cnc2c1ncn2[C@@H]1O[C@H](CO)[C@@H](O)[C@H]1O`, the “activation” value is 4.6%.

Regarding `Cc1cc(NS(=O)(=O)c2ccc(N)cc2)nc(C)n1`, the “activation” value is 8.62%.

For the compound `CC(C)CCCCCCc1ccc(OCCOCCO)cc1`, the “activation” value is 2.12% [at 95.3 µM].

On to `CC1(C)S[C@@H]2[C@H](NC(=O)C(C(=O)O)c3ccccc3)C(=O)N2[C@H]1C(=O)O` (some centres undefined), for which the “activation” value is -3.44%.

In the case of `CCCCCCCCOC(=O)CCCCCCCCC(=O)OCCCCCCCC`, the “activation” value was 1.96%.

With `O=C1C=CC(=O)O1`, the “activation” value was -0.703% [at 95.3 µM].
